Hit rate of the full screen: of about 300,000 compounds, about 37,000 (12%) were called active. The list comes from a sample in which actives are over-represented; it also holds similar structures and randomly drawn compounds. Values without a mark were called inactive. Rule as the data show it: active = max response mostly above about 13% (no sharp cut-off); inactive = mostly below about 14%.
Assay: Cycloheximide Counterscreen for Small Molecule Inhibitors of Shiga Toxin; also: read at 38.3 µM for the half of the compounds with a filed dose; 0% is about no effect
Settings: cell reporter, cycloheximide protein synthesis inhibition counterscreen; hits give high values

| Structure (SMILES) | max response |
| --- | --- |
| COc1cc(C2CC(=O)c3cnc(NC(C)=O)nc3C2)cc(OC)c1OC (centres undefined) | -4.71% |
| C/C(=N/Nc1ccc(Cl)cc1)c1cnnc(-c2ccccc2)n1 | -2.47% |
| FC(F)(F)Oc1ccc(NC(=S)NCc2ccccc2)cc1 | 1.72% |
| Cc1ccc(Nc2nnc(SCC(=O)c3cc4ccccc4o3)s2)cc1C | 10.2% |
| COCCCNC(=O)CNC(=O)c1nn(-c2ccc(OC)cc2)c(=O)c2ccccc12 | -1.37% |
| COc1ccc(N(CC(=O)NCc2ccc(F)cc2)C(=O)CCC(=O)Nc2nccs2)cc1 | 2.82% |
| COc1ccc(C(=O)CC2C(=O)N(C)C(=O)N(C)C2=O)cc1 | 4.98% |
| O=C(NCCCc1ccccc1)C1CCC(=O)N(CCc2ccc(Cl)cc2)C1 (centres undefined) | 12% (active) |
| CC(OC(=O)c1ccc2noc(-c3ccccc3)c2c1)C(N)=O (centres undefined) | 2.78% |
| Cc1nc(-c2ccc(Cl)cc2)sc1C(=O)CBr | 24.4% (active) |
| C=CCC1(C#N)C(=S)NC(C)=C(C(=O)OCC)C1c1ccccc1 (centres undefined) | -1.77% |
| COc1ccc(-c2onc3ccc(C(C)=O)cc23)cc1 | 2.44% |
| C=Cc1ccc(C(=O)N2CCCC(CCC(=O)N3CCN(c4ccccn4)CC3)C2)cc1 (centres undefined) | -3.56% |
| COc1cc(OC)cc(C(=O)NC2CCN(C(=O)N3c4ccccc4Sc4ccccc43)CC2)c1 | 9.65% |
| CC1CCCN(c2ccc(C(=O)NCCc3ccccc3)cn2)C1 (centres undefined) | 66.7% (active) |
| COc1ccc(CN2CCC(=O)c3ccccc3S2(=O)=O)cc1 | -4.16% |
| CCOC(=O)c1c(S(=O)(=O)NCC(=O)Nc2ccc(C)cc2)c(C)n(C)c1C | -0.626% |
| Cc1nn(-c2ccc([N+](=O)[O-])cc2)c(N)c1-c1ccccc1 | 38.2% (active) |
| CNC(=O)c1ccsc1NC(=O)c1ccc(S(=O)(=O)N2CCc3ccccc32)cc1 | -2.6% |
| Cc1ccc(OCc2n[nH]c(=S)n2-c2ccccc2)cc1 | -8.01% |
| Cn1c(=O)n(C)c2cc(S(=O)(=O)Nc3ccc(F)cc3)ccc21 | 1.27% |
| CS(=O)(=O)N(CC(=O)N1CCCCCC1)c1cccc(Cl)c1Cl | -2.66% |
| COc1ccc(C2Nc3ccccc3C(=O)N2c2ccc(F)cc2)cc1Cn1nnc2ccccc21 (centres undefined) | 2.31% |
| CC[C@H](C)[C@H](NC(=O)[C@@H](N)CCC(=O)O)C(=O)N[C@@H](CC(C)C)C(=O)N[C@@H](CC(=O)O)C(=O)N[C@H](C(=O)N1CCC[C@H]1C(=O)N[C@@H](CO)C(=O)N[C@H](C(=O)O)[C@@H](C)O)C(C)C | 0.56% |
| CN(C)c1ccc(-c2nnc(-c3cccnc3)o2)cc1 | 56.2% (active) |
| Cc1cc(Br)ccc1NC(=S)NC1CCCC1 | 30.4% (active) |
| Cn1c(=O)c2c(ncn2CC(COCc2ccccc2Cl)OCc2ccccc2Cl)n(C)c1=O (centres undefined) | -1.13% |
| COc1ccccc1NC(=O)C(C)OC(=O)CC1CCCC1 (centres undefined) | 0.793% |
| Cc1c(CCOC(=O)CC23CC4CC(CC(C)(C4)C2)C3)sc[n+]1Cc1ccc([N+](=O)[O-])cc1 | -3.94% |

From PubChem BioAssay AID2314 (National Center for Advancing Translational Sciences (NCATS), 2010)
